{"source": "the supplement of paper PMC5641865", "about": "“A screen for kinase inhibitors identifies antimicrobial imidazopyridine aminofurazans as specific inhibitors of the Listeria monocytogenes PASTA kinase PrkA” (The Journal of Biological Chemistry, 2017)", "note": "± gives the standard deviation of the averaged measurements.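 Also: End-point A600 read in BHI broth at 37 °C with 2% DMSO, inhibition computed as (1 − OD with compound plus ceftriaxone ÷ OD with ceftriaxone only) × 100.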", "data": [{"test_system": "Listeria monocytogenes 10403S", "assay": "growth inhibition relative to ceftriaxone-alone control; higher = stronger potentiation of ceftriaxone growth inhibition", "settings": "10 µM; ceftriaxone 1 ug/ml; 12 h", "units": {"growth inhibition": "%"}, "values": [{"smiles": "CC(C)(C)c1cc(C=C(C#N)C#N)cc(Br)c1O", "growth inhibition": "103 ± 6.1"}, {"smiles": "CN[C@@H]1C[C@H]2O[C@@](C)([C@@H]1OC)n1c3ccccc3c3c4c(c5c6ccccc6n2c5c31)C(=O)NC4", "note": "[Staurosporine]", "growth inhibition": "102 ± 5"}, {"smiles": "Cc1ccccc1-n1c(Cn2ncc3c(N)ncnc32)nc2cccc(C)c2c1=O", "growth inhibition": "15.4 ± 13"}, {"smiles": "O=c1[nH]c2ccc(Cl)cc2c(N[C@@H]2CN3CCC2CC3)c1-c1nc2ccccc2[nH]1", "growth inhibition": "96.1 ± 3.4"}, {"smiles": "COC[C@H]1OC(=O)c2coc3c2[C@@]1(C)C1=C(C3=O)[C@@H]2CCC(=O)[C@@]2(C)C[C@H]1OC(C)=O", "note": "[Wortmannin]", "growth inhibition": "2.26 ± 1.5"}, {"smiles": "CCN1CCN(C(=O)Cc2ccc(Nc3ncc(F)c(Nc4ccc(C(=O)Nc5ccccc5Cl)cc4)n3)cc2)CC1", "note": "[Aurora A Inhibitor I]", "growth inhibition": "7.11 ± 13"}, {"smiles": "Cc1ccccc1-n1c(Cn2cnc3c(N)ncnc32)nc2cccc(C)c2c1=O", "growth inhibition": "-7.86 ± 4.1"}, {"smiles": "CNC(=O)Oc1cc(C)c(/C=C/c2cncc(C(=O)NC)c2)c(C)c1", "growth inhibition": "3.06 ± 7"}, {"smiles": "Cn1cc(C2=C(c3cn(C4CCN(Cc5ccccn5)CC4)c4ccccc34)C(=O)NC2=O)c2ccccc21", "growth inhibition": "40.6 ± 17"}]}]}
